40 compounds from PubChem BioAssay (NCI) can be followed below.

Molecules are shown by their SMILES. About 79,000 compounds went through this panel and 15% of them were active in at least one assay; those are over-represented in the sample as a whole. Calls of active or inactive are those of the source. Rule as the data show it: active = growth inhibition above about 70%; inactive = the rest. Where a SMILES comes first, the peptide text is derived from it. [ ]: non-standard residue; d: D form. ξ: configuration not given here. ξH = NC(Cc1c[nH]cn1)C(=O)O

The nature of this assay: NCI Yeast Anticancer Drug Screen. Data for the mlh1 rad18 strain (AID 175). The settings on record: S. cerevisiae mlh1 rad18 strain growth inhibition; at 50.0 µM; hits give high values. Here is the method: Growth inhibition of yeast strains with defined genetic alterations is measured as a screen for potential anti-cancer activity. Selected strains with alterations in DNA damage repair or cell cycle control were exposed to compounds and growth inhibition was measured relative to vehicle treated controls. The strain used in this assay is mlh1 rad18
On to `Cc1ccc(-c2nc(C)c(C(=O)Nc3ccc(Cl)cc3)s2)cc1`, for which the growth inhibition is -65.9% (inactive).
Next, `O=C(O)Cc1ccccc1-c1ccccc1`: -43.2% (inactive); `CSc1sc2ccc(S(=O)(=O)O)cc2[n+]1C`: 9.8% (inactive).
Next, `NCCCCCC(=O)O`: -8.4% (inactive).
Then `Cc1nc(C)c(N2CCN(Cc3ccccc3)CC2)c(=O)[nH]1`, with -52.9% (inactive); and `[Cl][Sm]([Cl])[Cl]`, with 9.6% (inactive); and `COC(=O)CCC(=O)c1ccc2c(c1)CC1(C2)Cc2ccc3c(c2C1)CCCC3=O` (stereo not given), with -4.25% (inactive).
As to `NC(N)=NC(N)=Nc1ccc(C(=O)O)cc1`, the growth inhibition is -4% (inactive).
Next, `COc1ccc2nc3cccc([N+](=O)[O-])c3c(NCCC(=O)O)c2c1`: 25.8% (inactive); `O=S(=O)(O)CC(O)CSSCC(O)CS(=O)(=O)O` (stereo not given): -9.1% (inactive); `Nc1cccc2c1CCC=C2`: -1.9% (inactive).
Then `CCOc1nc(OCC)c2cnn(C)c2n1`, with -3.55% (inactive); and `CCOC(=O)C(N)Cc1cc(I)c(O)c(I)c1` (stereo not given), with -25.1% (inactive).
Then `Cc1c2ccccc2nc(CSc2n[nH]c(=S)s2)[n+]1[O-]`, with 20% (inactive).
`CC1=CC(=O)/C(=C\c2ccc3c(c2)OCO3)C(C)(C)C1`: the growth inhibition was -1.5% (inactive).
Next, `CCC(C(=O)O)c1ccc(OCc2ccccc2)cc1` (stereo not given): -2.95% (inactive).
Then `N#CCCNC(CC(=O)O)C(=O)O` (stereo not given), with -4.85% (inactive); and `Nc1cccc2ccc(Cl)nc12`, with -5% (inactive).
Next, `O=[N+]([O-])c1ccc(CS(=O)(=O)c2cccs2)o1`: 16.6% (inactive).
As to `O=c1[nH]c2cccccc-2c1-c1nc2ccccc2[nH]1`, the growth inhibition was 8.95% (inactive).
Next, `COc1ccc(C(CC(=O)c2ccccc2)C(=O)c2ccc3c(c2)OCO3)cc1` (stereo not given): -31.6% (inactive).
Next, `COc1ccc(Cc2ccc(OC)c3ccccc23)c2ccccc12`: -5.25% (inactive).
Next, `CCCC(=O)Nc1cccc(Cl)c1`: 2.35% (inactive); `NC(=O)N1CCCC1=O`: -20.9% (inactive); `O=C1CCC2CN(C(=O)c3ccccc3)CCC2C1` (stereo not given): 22.2% (inactive).
As for `CSCNC(=S)Nc1ccc(Cl)c(Cl)c1`, the growth inhibition is 61.3% (inactive).
In the case of `O=Cc1ccc2c(c1)CC1(Cc3ccccc3C1)C2`, the growth inhibition was -30.3% (inactive).
Then `CCC(c1ccc(OCc2ccccc2)cc1)c1cc2c(cc1OCCO)OCO2` (stereo not given), with 57% (inactive).
Then `NCC(=O)NC(Cc1cnc[nH]1)C(=O)NCC(=O)O` (stereo not given) (H-Gly-[ξH]-Gly-OH), with 5.15% (inactive); and `Cc1cc(Cl)c2c(C)ccc(C)c2n1`, with 8.95% (inactive).
Then `COc1nc(NC2OC(CO)C(O)C(O)C2O)c(C(C)=O)c(=O)n1C` (stereo not given), with 12.5% (inactive); and `CCNC1=CC(=O)c2ncccc2C1=O`, with 28.4% (inactive); and `CCCC[N+](C)(C)CC[N+](C)(C)CCCC`, with -16.2% (inactive).
`CCOC(=O)/C(C#N)=C/NC(N)=O`: the growth inhibition was -12.6% (inactive).
Next, `Cc1ccc2nc(C)cc(N=[N+]=[N-])c2c1`: -11.5% (inactive); `CO/N=C1\CC(NC(=O)C(F)(F)F)c2ccsc21` (stereo not given): 38.9% (inactive); `O=C1CCCCC1CO` (stereo not given): 2.3% (inactive).
Turning to `CC1(C)OC2C(CO)OC(n3cnc4c(=S)nc(N)[nH]c43)C2O1` (stereo not given), the growth inhibition was 21.7% (inactive).
Then `COC(=O)C1=C(C(=O)OC)C2CCC1O2`, with -17.6% (inactive); and `Cc1ccc(S(=O)(=O)N/N=C/c2cc([N+](=O)[O-])ccc2O)cc1`, with 28.9% (inactive).
